# Compounds with a hit are over-represented: about 2.1% of the library has one in this group of screens.
# YB-1 expr inh: YB-1 expression inhibition; AID 434959; U2OS, qRT-PCR YB-1 vs CDIP delta delta Cp, 16 h; stronger effect = higher value; zero = DMSO, each unit about twofold; delta delta Cp (YB-1 minus CDIP) (concentration not given with the values); 30,000 tested, 0.37% active;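 active = delta delta Cp rounded down to an integer at or above 3, about 3 SD of DMSO wells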;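 note: higher means less YB-1 transcript or more CDIP transcript relative to DMSO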
# ROS inducer: inducers of reactive oxygen species in cancer cells. AID 624156. 46,000 tested, 2% active. ROS induction (% of piperlongumine), % at 10 µM. U2OS ROS induction, H2DCF-DA fluorescence; in the data active = ROS induction above about 79%, passing the limit was not always enough;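 note: 0% = DMSO vehicle median and 100% = reference compound median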
# * marks the source's active call; other numbers are inactive results; . = no result shown.
SMILES,YB-1 expr inh,ROS inducer
COc1ccc(OC(C)C(=O)Nc2cc(C)ccc2OC)cc1 (stereo unspecified),.,-20
CC(C)NC(=O)N(C)C[C@@H]1Oc2ncc(-c3cccc(C(F)(F)F)c3)cc2C(=O)N([C@H](C)CO)C[C@@H]1C,-0.15,51
C[C@H](CO)N1C[C@H](C)[C@H](CN(C)Cc2ccccc2)Oc2ccc(NC(=O)Nc3cccc4ccccc34)cc2CC1=O,0.13,3
COc1ccc([Si](C)(C)[C@@H]2[C@@H](CCO)O[C@]3(C(=O)N(Cc4ccccc4)c4ccc(N5CCOC5=O)cc43)[C@H]2C)cc1,0.25,15
C[C@@H]1CN([C@H](C)CO)C(=O)Cc2cc(NC(=O)NC3CCCCC3)ccc2O[C@@H]1CN(C)Cc1ccc(Oc2ccccc2)cc1,-0.6,131*
c1ccc(CN2CCN(Cc3ccccc3)C2c2ccc3c(c2)OCO3)cc1,.,0
C[C@@H]1CN([C@@H](C)CO)C(=O)c2cccc(NC(=O)CCCCCC(=O)Nc3ccccc3N)c2O[C@H]1CN(C)Cc1ccc(Cl)c(Cl)c1,-0.024,154*
COC(=O)c1cc2c(=O)n3ccccc3nc2n(C(C)C)c1=N,.,-4
CCOC(=O)c1sc2nc3n(c(=O)c2c1C)N=C(c1cc2cc(Cl)ccc2oc1=O)CS3,.,-8
COc1ccc(S(=O)(=O)N(C)C[C@@H]2Oc3ccc(NC(=O)Nc4ccc(F)cc4)cc3CC(=O)N([C@H](C)CO)C[C@H]2C)cc1,0.2,-14
C=C(C)c1cccc(C(C)(C)NC(=O)Nc2ccc3c(c2)oc2ccccc23)c1,.,-8
O=C(Cn1cnc2c(oc3ccccc32)c1=O)N1CCCCCC1,.,-7
CC1=Nc2ccccc2NC(=O)C1Sc1nc2ccccc2s1 (stereo unspecified),.,8
C[C@H]1CN([C@@H](C)CO)C(=O)Cc2cc(NS(=O)(=O)c3ccc(F)cc3)ccc2O[C@@H]1CN(C)Cc1ccc(C(F)(F)F)cc1,0.00088,146*
FC(F)(F)c1nnc2n1Nc1nc3ccccc3nc1S2,.,704*
Cc1nc2c(cnn2-c2ccccc2)c(=O)n1NC(=O)Nc1ccc(Cl)c(Cl)c1,9.9*,25
COc1ccc([Si](C)(C)[C@H]2[C@H](CCO)O[C@@]3(C(=O)N(Cc4ccccc4)c4ccc(N5CCOC5=O)cc43)[C@@H]2C)cc1,0.027,36
CCCN1C(=O)C2(c3ccccc31)c1c(oc3ccccc3c1=O)C(=O)N2CCOC (stereo unspecified),.,-4
COc1ccc(CN(C)C[C@H]2Oc3ccc(NC(=O)Cc4cn(C)c5ccccc45)cc3C(=O)N([C@H](C)CO)C[C@@H]2C)cc1,-0.48,185*
CCS(=O)CCSc1nc(-c2ccc(Br)cc2)cc(-c2ccccc2)c1C#N (stereo unspecified),.,166*
CCn1nc(C)cc1C(=O)Sc1ccccc1Cl,.,20
Cc1ccc(S[C@]2(C(=O)NC(C)C)CC(=O)N(C3CCCCC3)[C@@H]2c2ccc(CO)cc2I)cc1,0.11,201*
C=CCN1C(=O)[C@@]2(O[C@@H](CCn3cc(CCO)nn3)[C@H]([Si](C)(C)c3ccc(OC)cc3)[C@H]2C)c2cc(N3CCOC3=O)ccc21,0.38,45
CSc1nsc(SCc2ccc(C(=O)Nc3ccc(Cl)cc3)cc2)n1,.,-3
COc1ccc2c(c1)N(C)/C(=C1/OC(=S)N(C)C1=O)S2,.,-4
SMILES,YB-1 expr inh,ROS inducer
C[C@@H]1CCCCO[C@H](CN(C)Cc2ccc(C(F)(F)F)cc2)[C@@H](C)CN([C@H](C)CO)C(=O)c2cc(NC(=O)CCC(F)(F)F)ccc2O1,0.026,9
C[C@@H]1CN([C@@H](C)CO)C(=O)c2cccc(NC(=O)Nc3ccccc3)c2O[C@@H]1CN(C)S(C)(=O)=O,0.24,25
COCCOC(=O)N1C(=O)[C@@]2(c3cc(C#Cc4ccc(OC)cc4)ccc31)[C@H](c1ccccc1OCCO)N1[C@H](c3ccccc3)[C@H](c3ccccc3)OC(=O)[C@H]1[C@@H]2C(=O)NC[C@H](O)c1ccccc1,-0.57,22
C[C@@H]1CCCCO[C@@H](CN(C)S(=O)(=O)c2ccccc2)[C@@H](C)CN([C@H](C)CO)C(=O)c2cc(NS(=O)(=O)c3ccc(Cl)cc3)ccc2O1,-0.026,113*
C[C@@H]1CN([C@H](C)CO)C(=O)Cc2cc(NS(=O)(=O)c3ccc(F)cc3)ccc2O[C@H]1CN(C)Cc1ccc(C(F)(F)F)cc1,-0.16,207*
Cc1ccc(-c2cc(C(F)F)n3ncc(C(=O)NCCN4CCOCC4)c3n2)cc1,.,27
CCC(=O)c1ccc2c(c1)N(CC(C)N(C)C)c1ccccc1S2 (stereo unspecified),-0.44,26
Cc1cc(Br)c(NC(=O)CSc2nnc(N)s2)cc1C,.,-2
COc1cc(NC(=S)NC(=O)C(C)Oc2ccc(Cl)cc2Cl)c(OC)cc1Cl (stereo unspecified),.,2
CCC(Sc1nnc(C)n2c1cc1oc(C)cc12)C(=O)Nc1cccc(OC)c1 (stereo unspecified),.,96*
CC1NC(=O)C(C#N)=C(SCc2ccccc2)S1 (stereo unspecified),-0.084,93*
COc1ccc([Si](C)(C)[C@H]2[C@H](CCn3cc(CCO)nn3)O[C@@]3(C(=O)N(Cc4ccc(N5CCOC5=O)cc4)c4ccccc43)[C@@H]2C)cc1,0.13,145*
O=C1O[C@H](c2ccccc2)[C@H](c2ccccc2)N2[C@H]1[C@@H](C(=O)N1CCN(c3ncccn3)CC1)[C@]1(C(=O)Nc3ccccc31)[C@H]2c1ccccc1OCCO,-0.21,170*
CC(C)(C)C(=O)CSc1nnc(-c2cc(OCC(F)(F)F)ccc2OCC(F)(F)F)o1,.,-6
COc1ccc(CN(C)C[C@@H]2Oc3ccc(NC(=O)Cc4cn(C)c5ccccc45)cc3C(=O)N([C@@H](C)CO)C[C@H]2C)cc1,0.13,32
COc1cccc(NC(=O)N(C)C[C@@H]2OCc3cn(nn3)CCCC(=O)N([C@H](C)CO)C[C@H]2C)c1,-0.23,108*
COC(=O)c1ccccc1-n1c(N)c(C#N)c(N)c(C#N)c1=S,.,-7
COc1cc(OC)c(O[C@@H]2O[C@H](COC(=O)c3cc(O)c(O)c(O)c3)[C@@H](O)[C@H](O)[C@H]2O)c(OC)c1,5.6*,4
Oc1ccccc1C1=NNC(O)(C(F)(F)F)C1 (stereo unspecified),.,-15
O=C(/C=C/c1ccc(Cl)cc1Cl)NCC1CCCO1 (stereo unspecified),.,-8
C[C@@H]1CCCCO[C@H](CN(C)C(=O)Nc2ccc3c(c2)OCO3)[C@@H](C)CN([C@H](C)CO)C(=O)c2cc(NC(=O)Nc3ccccc3)ccc2O1,0.041,26
CC(C)(C)N1CCN(C(C)(C)C)C1=O,.,-6
Cc1ccc(S(=O)(=O)Nc2ccc3c(c2)C(=O)N([C@H](C)CO)C[C@H](C)[C@H](CN(C)C(=O)CCCN(C)C)OCCCC[C@@H](C)O3)cc1,-0.36,4
O=c1oc2cc(O)ccc2cc1-c1nc2ccccc2s1,.,149*
COCCOC(=O)N1C(=O)[C@@]2(c3cc(C#CC4=CCCCC4)ccc31)[C@H](c1ccc(OCCO)cc1)N1[C@H](c3ccccc3)[C@H](c3ccccc3)OC(=O)[C@H]1[C@@H]2C(=O)N1CCc2cc(OC)c(OC)cc2C1,-0.021,39
SMILES,YB-1 expr inh,ROS inducer
Cc1ccc2nc(C3CCCCC3)oc2c1,.,-5
CCOC(=O)CSc1sc(C(=O)OCC)c2c1S(=O)(=O)N(C)c1ccccc1-2,-0.41,112*
CC(C)CC1NC(=O)C(CC(C)C)N(O[C@@H]2O[C@H](COC(=O)CCC(=O)O)[C@@H](O)[C@H](O)[C@H]2O)C1=O (stereo partly specified),4.9*,-8
COc1ccc(OC)c(NC(=O)c2cccs2)c1,.,-10
CC(=O)Nc1ccc(Nc2ncnc3c2c(-c2ccccc2)cn3-c2cccc(C)c2)cc1,.,97*
[N-]=[N+]=NCc1ccccc1C[C@@]1(C(=O)N2CCCCC2)N=C(c2ccc(OCCCO)cc2)O[C@@H]1c1ccccc1,0.036,53
C[C@@H]1CCCCO[C@@H](CN(C)C(=O)Nc2ccc(F)cc2)[C@@H](C)CN([C@H](C)CO)C(=O)c2cc(NC(=O)CCC(F)(F)F)ccc2O1,-0.03,140*
CC(C)(C)NC(=O)CSc1ccc(Cl)cc1,0.077,-2
Cc1cc2nc(SCc3ccccc3C#N)[nH]c2cc1C,.,127*
C=CCN1C(=O)[C@]2(O[C@H](CCn3cc(CCO)nn3)[C@@H]([Si](C)(C)c3ccc(OC)cc3)[C@@H]2C)c2ccccc21,0.49,35
